Assay results reported in PubChem BioAssay AID504834 (National Center for Advancing Translational Sciences (NCATS), 2011).
Out of some 320,000 compounds screened, about 22,000 (6.9%) were called active. A call without a number means that no potency is given here. Inconclusive results (about 27%) are left out. Calls come from the whole dose curve; as a rule, active = well fitted inhibition curve with a large enough effect; inconclusive = small, poorly fitted or top-dose-only effect, or another doubt; inactive = no such curve, though single readings can be large or run the other way. The full list was thinned out, with actives kept by preference.
Potency is the fitted concentration of half-maximal effect.

Assay: Primary qHTS for delayed death inhibitors of the malarial parasite plastid, 96 hour incubation
Conditions: P. falciparum luciferase reporter growth; series mostly up to 28.7 µM
How it was run: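 96 h incubation, 37 C, 5% CO2, of luciferase-reporter P. falciparum-infected RBCs (2% hematocrit, 0.05% parasitemia final) with test compounds; endpoint luminescence.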
With COc1ccc(C(=O)O)cc1S(=O)(=O)NCc1cccnc1 the Potency was “inactive”. For COc1ccccc1C(=O)OCC(=O)NCCNC(=O)COC(=O)c1ccccc1OC, the Potency was “inactive”. With CCCCOP(=O)(c1ccc(N(C)C)cc1)C(O)c1cc(OC)ccc1OC (configuration not stated) the Potency was “inactive”. For C=CCn1c(COc2ccccc2F)nnc1SCC(=O)N1CC(=O)Nc2ccccc21, the Potency was 8.28 µM (active). For COc1cc(OC)c(N2CC(C(=O)Nc3cc(Cl)ccc3N3CCOCC3)CC2=O)cc1Cl (configuration not stated), the Potency was 11.7 µM (active). With CCN(c1ccccc1)S(=O)(=O)c1cc2c(cc1C)n(C)c(=O)c(=O)n2C the Potency was “inactive”. For Cn1c2ccccc2c(=O)c2c(O)cccc21, the Potency was “inactive”. For Clc1ccc(C[n+]2cc(-c3ccc(Cl)cc3)n3c2CCC3)cc1, the Potency was 0.37 µM (active). With CC(=O)Nc1ccc(S(=O)(=O)NCC2CCC(C(=O)NCCc3ccccc3)CC2)cc1 (configuration not stated) the Potency was “inactive”. For O=S1(=O)N=C(N(CCO)/N=C/c2ccccc2F)c2ccccc21, the Potency was “inactive”. With CCC(=O)c1ccc(OC(=O)/C=C/c2cc(OC)c(OC)c(OC)c2)cc1 the Potency was “inactive”. For CN(C(=O)CSc1nnc(C2CC2)n1C)C1CCCc2ccccc21 (configuration not stated), the Potency was “inactive”. In the case of Cc1noc(C)c1C(=O)OCC(=O)N1CCN(S(=O)(=O)c2ccc3ccccc3c2)CC1, the Potency is reported as “inactive”. With COc1ccc(C(=O)NCCNc2ccc([N+](=O)[O-])cn2)cc1 the Potency was “inactive”. For CC(C)(C)C(=O)NC1CC2CCCC(C1)N2C(=O)Nc1ccccc1F (configuration not stated), the Potency was “inactive”. In the case of CCOc1cc(C)c(S(=O)(=O)NCc2ccccn2)cc1C, the Potency is reported as “inactive”. For CC(=O)Nc1ccc(S(=O)(=O)Nc2nc(-c3ccc(C(C)(C)C)cc3)cs2)cc1, the Potency was 1.65 µM (active). With COc1ccc(NS(=O)(=O)c2ccc(NC(=O)c3ccc(N(C)S(C)(=O)=O)cc3)cc2)cc1 the Potency was “inactive”. For O=C(O)c1ccc(N/N=C/c2cn(-c3ccccc3)nc2-c2cccs2)cc1, the Potency was 0.465 µM (active). With COc1ccc(CN2C3CCCC2CC(NC(=O)c2cccc(F)c2)C3)cc1 (configuration not stated) the Potency was “inactive”. With O=C(NC1CCN(C(=S)Nc2ccc(Cl)cc2)CC1)C1CCCCC1 the Potency was “inactive”. In the case of Cc1ccc(C(NC(=O)N2CCCC2)C(Cl)(Cl)Cl)cc1F (configuration not stated), the Potency is reported as 8.28 µM (active). In the case of CCOc1ccc(NC(=O)CN(C)C(=O)c2c(C)noc2C)cc1OCC, the Potency is reported as “inactive”. With CCn1c(SCc2ccccc2)nc2cc(OC)c(OC)cc2c1=O the Potency was 2.94 µM (active). In the case of COc1ccc(-c2cc3ncccc3cn2)cc1, the Potency is reported as “inactive”. In the case of O=C1CSC(=S)N1c1ccc(Cl)c(Cl)c1, the Potency is reported as “inactive”. For Nc1cc(OC(=O)c2ccccc2Br)nn1S(=O)(=O)c1ccccc1, the Potency was “inactive”. With Cc1nc(SCC(=O)N2CCc3ccccc3C2)c2c(C)c(C)sc2n1 the Potency was “inactive”. With COc1ccc(C2NC(=O)N(C)C(C)=C2[N+](=O)[O-])cc1 (configuration not stated) the Potency was “inactive”. For Cc1ccc(S(=O)(=O)n2nc(OC(=O)C(C)(C)C)cc2N)cc1, the Potency was “inactive”. For Nn1c(Cc2cccc3ccccc23)nnc1SCC(=O)N1CC(=O)Nc2ccccc21, the Potency was “inactive”. With O=C(CN1C(=O)COc2ccc(Cl)cc21)Nc1ccc(N2CCOCC2)cc1 the Potency was “inactive”. For CCCCN(C(=O)C1CCC1)c1c(N)n(Cc2ccccc2)c(=O)[nH]c1=O, the Potency was “inactive”. With CCCCCCC(O)(CCN1CCCCC1)c1ccccc1 (configuration not stated) the Potency was “inactive”. For O=C(CSc1ccc(-c2cccs2)nn1)Nc1ccccc1F, the Potency was 2.33 µM (active). In the case of CSc1ccccc1OCc1cc(C(=O)N2C[C@H]3CC[C@H]2C3)no1, the Potency is reported as “inactive”. For CCOCCCNC(=S)N1CCC(NC(=O)C2CCCCC2)CC1, the Potency was “inactive”. With O=C(COc1ccccc1)Nc1ccc(C(=O)N2CCCC2)cc1 the Potency was “inactive”. For C=CCn1c(COc2ccccc2C)nnc1SCC(=O)O, the Potency was “inactive”. With O=C(NC1CCCC1)C(c1ccco1)N(C(=O)c1csnn1)c1ccccc1 (configuration not stated) the Potency was “inactive”. In the case of Cc1cc(NC(=O)CSC2=NS(=O)(=O)c3cc(Cl)ccc3N2)no1, the Potency is reported as “inactive”. With CN(CC(=O)Nc1cccc(F)c1)C(=O)C1CC(=O)N(CCc2ccccc2)C1 (configuration not stated) the Potency was “inactive”. With CC1(C(=O)OCC(=O)Nc2ncc(Cl)cc2Cl)CC1(Cl)Cl (configuration not stated) the Potency was “inactive”. With O=C(Cc1cccs1)N/N=C/c1ccc(OCc2ccccc2)cc1 the Potency was 11.7 µM (active). In the case of CCN(CC)S(=O)(=O)c1ccc(NC(=O)c2cnc(C)cn2)cc1, the Potency is reported as “inactive”. In the case of Cn1c2ccccc2c2c(C(=O)N3CCN(c4ccc(F)cc4)CC3)cn(C3CCCC3)c(=O)c21, the Potency is reported as “inactive”. For CC(C)(C)c1ccc(OC2=CS(=O)(=O)c3ccccc32)cc1, the Potency was 9.28 µM (active). In the case of O=C(O)CCC(=O)Nc1ccc(OCC2CCCO2)cc1 (configuration not stated), the Potency is reported as “inactive”. In the case of CCOC(=O)c1c(CN2CCOCC2)n(-c2ccccc2)c2ccc(O)cc12, the Potency is reported as “inactive”. In the case of CCn1c(Cc2ccc(OC)cc2)nnc1SCC(=O)Nc1ccc(N2CCOCC2)cc1, the Potency is reported as “inactive”. For NC(=O)c1ccc(-c2csnn2)cc1, the Potency was “inactive”. For CC(=O)Nc1ccc(NC(=O)CSc2nnc(C3CC3)n2-c2ccccc2)cc1, the Potency was “inactive”.
